Results taken from the supplement of paper PMC11001985.
A number with no mark means an inactive call.

Compound: C#CCNC(=O)CCSSCCC(=O)NCCc1ccc(C=O)c(C=O)c1
Experiment: lysine labeling ratio R10:1 (500 µM / 50 µM probe), SILAC-ABPP in living cells; higher = lower intrinsic lysine reactivity toward the probe, active = 2 or less
Details: HeLa; probe concentrations 500 vs 50 µM
Outline: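 Living SILAC light and heavy HeLa cells in PBS at room temperature were treated with an alkyne-tagged, disulfide-linked lysine probe at 50 µM or 500 µM, with forward and reverse label swaps. The mixed lysates were clicked to biotin-azide, digested with trypsin, captured on neutravidin, released with DTT, alkylated and run by LC-MS/MS on a TIMS-TOF Pro. R for each lysine is the filtered median high-probe/low-probe MS1 peptide ratio, taken again as the median over forward and reverse replicates. Any value above 20 is set to 20.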

Chain of UniProt Q15149 (Q15149 whole entry): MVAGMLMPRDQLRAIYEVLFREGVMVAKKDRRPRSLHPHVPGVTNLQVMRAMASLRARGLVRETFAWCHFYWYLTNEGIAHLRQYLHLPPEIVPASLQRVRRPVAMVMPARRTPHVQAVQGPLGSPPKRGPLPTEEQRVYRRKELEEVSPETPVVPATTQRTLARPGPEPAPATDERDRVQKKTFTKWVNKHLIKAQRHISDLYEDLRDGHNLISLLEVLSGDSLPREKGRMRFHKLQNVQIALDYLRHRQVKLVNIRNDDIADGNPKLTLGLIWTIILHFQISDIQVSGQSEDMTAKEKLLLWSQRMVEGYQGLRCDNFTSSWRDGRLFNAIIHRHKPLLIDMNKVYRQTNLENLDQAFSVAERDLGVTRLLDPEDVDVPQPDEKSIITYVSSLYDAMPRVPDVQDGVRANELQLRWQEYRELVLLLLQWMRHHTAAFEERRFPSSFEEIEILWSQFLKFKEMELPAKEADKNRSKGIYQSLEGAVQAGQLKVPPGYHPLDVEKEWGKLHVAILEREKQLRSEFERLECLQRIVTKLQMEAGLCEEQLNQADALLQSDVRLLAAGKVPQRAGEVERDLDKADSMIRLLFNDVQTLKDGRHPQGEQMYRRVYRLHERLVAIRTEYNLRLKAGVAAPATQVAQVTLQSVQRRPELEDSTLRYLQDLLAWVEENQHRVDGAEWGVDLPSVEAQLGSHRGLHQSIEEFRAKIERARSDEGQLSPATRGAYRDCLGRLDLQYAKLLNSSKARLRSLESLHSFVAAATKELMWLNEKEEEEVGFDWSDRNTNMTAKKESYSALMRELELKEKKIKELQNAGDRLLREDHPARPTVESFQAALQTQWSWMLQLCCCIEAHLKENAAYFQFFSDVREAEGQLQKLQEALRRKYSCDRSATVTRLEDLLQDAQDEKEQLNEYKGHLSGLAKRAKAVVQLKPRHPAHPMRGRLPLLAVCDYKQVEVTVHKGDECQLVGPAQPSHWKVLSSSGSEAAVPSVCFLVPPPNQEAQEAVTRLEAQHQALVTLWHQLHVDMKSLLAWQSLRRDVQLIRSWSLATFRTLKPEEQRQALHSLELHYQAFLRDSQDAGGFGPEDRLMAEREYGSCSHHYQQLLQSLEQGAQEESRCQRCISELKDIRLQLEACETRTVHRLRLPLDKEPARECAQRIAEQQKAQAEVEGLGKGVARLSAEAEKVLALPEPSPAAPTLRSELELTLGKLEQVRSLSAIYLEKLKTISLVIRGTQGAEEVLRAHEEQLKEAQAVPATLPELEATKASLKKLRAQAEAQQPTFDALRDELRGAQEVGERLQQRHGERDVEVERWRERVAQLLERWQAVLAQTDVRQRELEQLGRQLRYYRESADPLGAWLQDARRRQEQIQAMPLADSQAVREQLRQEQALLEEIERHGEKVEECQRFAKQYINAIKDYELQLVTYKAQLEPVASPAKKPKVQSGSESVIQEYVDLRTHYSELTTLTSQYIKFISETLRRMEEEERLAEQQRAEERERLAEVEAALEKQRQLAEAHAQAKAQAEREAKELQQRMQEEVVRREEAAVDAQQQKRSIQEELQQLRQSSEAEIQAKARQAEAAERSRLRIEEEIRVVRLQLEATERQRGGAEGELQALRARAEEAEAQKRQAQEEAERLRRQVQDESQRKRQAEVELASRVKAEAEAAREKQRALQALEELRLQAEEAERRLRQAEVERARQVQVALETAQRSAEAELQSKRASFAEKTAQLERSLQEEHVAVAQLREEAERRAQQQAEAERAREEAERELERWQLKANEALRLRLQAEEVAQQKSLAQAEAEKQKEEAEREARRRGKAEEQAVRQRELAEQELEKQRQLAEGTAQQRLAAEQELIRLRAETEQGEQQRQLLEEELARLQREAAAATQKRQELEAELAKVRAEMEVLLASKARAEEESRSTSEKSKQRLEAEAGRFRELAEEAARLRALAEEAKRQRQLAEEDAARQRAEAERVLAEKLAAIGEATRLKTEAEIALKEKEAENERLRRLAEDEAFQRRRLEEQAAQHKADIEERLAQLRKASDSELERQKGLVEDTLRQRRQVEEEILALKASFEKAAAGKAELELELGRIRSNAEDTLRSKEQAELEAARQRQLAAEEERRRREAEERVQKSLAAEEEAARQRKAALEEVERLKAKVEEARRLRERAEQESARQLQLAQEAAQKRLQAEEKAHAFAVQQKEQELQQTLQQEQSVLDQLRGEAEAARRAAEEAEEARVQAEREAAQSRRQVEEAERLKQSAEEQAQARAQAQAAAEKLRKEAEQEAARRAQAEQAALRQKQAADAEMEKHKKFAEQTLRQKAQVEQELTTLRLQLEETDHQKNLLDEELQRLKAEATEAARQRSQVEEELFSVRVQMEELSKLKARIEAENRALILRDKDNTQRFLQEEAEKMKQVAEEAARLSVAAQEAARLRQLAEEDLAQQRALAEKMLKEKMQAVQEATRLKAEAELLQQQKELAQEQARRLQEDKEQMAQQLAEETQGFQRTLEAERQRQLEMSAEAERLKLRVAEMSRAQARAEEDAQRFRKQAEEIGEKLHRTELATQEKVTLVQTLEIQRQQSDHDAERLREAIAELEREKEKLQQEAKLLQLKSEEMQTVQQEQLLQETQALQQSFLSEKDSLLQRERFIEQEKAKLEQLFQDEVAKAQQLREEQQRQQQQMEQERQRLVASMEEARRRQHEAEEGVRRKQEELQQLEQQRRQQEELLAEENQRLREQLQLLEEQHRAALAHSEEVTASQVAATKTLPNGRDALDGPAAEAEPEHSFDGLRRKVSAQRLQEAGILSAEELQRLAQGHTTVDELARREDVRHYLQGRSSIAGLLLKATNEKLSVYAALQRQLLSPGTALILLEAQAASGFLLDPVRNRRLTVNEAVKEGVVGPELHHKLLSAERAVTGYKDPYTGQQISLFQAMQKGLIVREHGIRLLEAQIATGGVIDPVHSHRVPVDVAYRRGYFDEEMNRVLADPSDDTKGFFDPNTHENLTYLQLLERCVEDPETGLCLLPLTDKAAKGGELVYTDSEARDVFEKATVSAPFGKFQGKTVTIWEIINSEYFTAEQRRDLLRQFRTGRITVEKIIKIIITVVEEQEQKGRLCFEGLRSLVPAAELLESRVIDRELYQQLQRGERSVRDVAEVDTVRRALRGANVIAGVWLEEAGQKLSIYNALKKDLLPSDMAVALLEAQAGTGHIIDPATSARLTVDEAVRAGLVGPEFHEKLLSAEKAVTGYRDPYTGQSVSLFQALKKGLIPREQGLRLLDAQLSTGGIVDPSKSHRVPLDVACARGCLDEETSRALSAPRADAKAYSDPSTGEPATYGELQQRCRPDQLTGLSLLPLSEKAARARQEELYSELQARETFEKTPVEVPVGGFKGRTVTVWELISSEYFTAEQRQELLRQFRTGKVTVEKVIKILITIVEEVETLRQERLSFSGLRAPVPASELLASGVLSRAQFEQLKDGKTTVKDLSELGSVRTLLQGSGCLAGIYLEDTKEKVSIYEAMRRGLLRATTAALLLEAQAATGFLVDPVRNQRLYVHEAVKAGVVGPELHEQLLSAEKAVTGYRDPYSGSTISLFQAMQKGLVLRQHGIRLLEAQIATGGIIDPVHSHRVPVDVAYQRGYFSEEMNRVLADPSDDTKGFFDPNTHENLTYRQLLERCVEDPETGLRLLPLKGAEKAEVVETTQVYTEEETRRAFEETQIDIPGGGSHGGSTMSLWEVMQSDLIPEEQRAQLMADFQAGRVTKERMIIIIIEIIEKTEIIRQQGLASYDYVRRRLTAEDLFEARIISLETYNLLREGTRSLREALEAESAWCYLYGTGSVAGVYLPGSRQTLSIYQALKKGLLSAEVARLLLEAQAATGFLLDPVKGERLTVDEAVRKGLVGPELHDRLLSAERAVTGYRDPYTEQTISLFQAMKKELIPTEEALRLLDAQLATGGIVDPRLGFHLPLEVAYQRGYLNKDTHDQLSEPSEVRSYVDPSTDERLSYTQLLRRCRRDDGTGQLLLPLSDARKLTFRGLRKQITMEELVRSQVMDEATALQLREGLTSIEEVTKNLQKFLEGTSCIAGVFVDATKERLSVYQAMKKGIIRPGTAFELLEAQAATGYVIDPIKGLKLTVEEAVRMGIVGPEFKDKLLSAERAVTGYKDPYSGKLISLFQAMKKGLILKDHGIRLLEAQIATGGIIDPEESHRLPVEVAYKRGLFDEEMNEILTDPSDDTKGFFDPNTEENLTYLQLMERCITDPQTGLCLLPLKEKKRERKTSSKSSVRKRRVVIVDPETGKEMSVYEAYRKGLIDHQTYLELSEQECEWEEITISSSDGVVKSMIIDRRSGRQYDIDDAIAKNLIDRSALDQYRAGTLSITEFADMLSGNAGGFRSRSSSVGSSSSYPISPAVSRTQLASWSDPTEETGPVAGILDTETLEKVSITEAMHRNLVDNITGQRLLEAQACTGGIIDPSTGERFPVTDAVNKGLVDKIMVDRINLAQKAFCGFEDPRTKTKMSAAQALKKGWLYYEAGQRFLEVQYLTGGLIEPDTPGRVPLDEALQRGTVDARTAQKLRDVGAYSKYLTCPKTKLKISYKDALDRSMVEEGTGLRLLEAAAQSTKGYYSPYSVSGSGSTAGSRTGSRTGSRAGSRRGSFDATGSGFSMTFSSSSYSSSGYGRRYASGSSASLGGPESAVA
Chain of UniProt P00558 (P00558 whole entry): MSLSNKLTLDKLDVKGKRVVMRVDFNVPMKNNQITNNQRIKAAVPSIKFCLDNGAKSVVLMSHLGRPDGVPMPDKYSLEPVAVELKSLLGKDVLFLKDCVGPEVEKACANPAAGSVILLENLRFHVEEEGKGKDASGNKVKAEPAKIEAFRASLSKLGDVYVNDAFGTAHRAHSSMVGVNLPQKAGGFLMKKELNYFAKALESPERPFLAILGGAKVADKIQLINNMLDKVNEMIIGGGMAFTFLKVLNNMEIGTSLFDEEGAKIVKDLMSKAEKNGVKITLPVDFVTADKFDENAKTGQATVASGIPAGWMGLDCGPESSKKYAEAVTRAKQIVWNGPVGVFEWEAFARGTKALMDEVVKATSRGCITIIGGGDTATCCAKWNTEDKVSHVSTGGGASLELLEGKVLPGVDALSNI

Row | Target | lysine labeling ratio R10:1
1 | HSPA9 (lysine site: K345) (UniProt P38646) | 1.17 (active)
2 | PFN1 (lysine site: K54) (UniProt P07737) | 3.31
3 | MYH9 (lysine site: K1392) (UniProt P35579) | 1.15 (active)
4 | UniProt Q15149 (lysine site: K2142) | 3.4
5 | UniProt Q15149 (lysine site: K3285) | 4.73
6 | EEF1G (lysine site: K401) (UniProt P26641) | 2.74
7 | LDLR (lysine site: K603) (UniProt P01130) | 1.19 (active)
8 | PDCD6IP (lysine site: K374) (UniProt Q8WUM4) | 5.72
9 | PPIB (lysine site: K98) (UniProt P23284) | 1.78 (active)
10 | ROBO1 (lysine site: K297) (UniProt Q9Y6N7) | 3.3
11 | UniProt Q15149 (lysine site: K3849) | 8.61
12 | PGK1 (lysine site: K361) (UniProt P00558) | 3.45
13 | FLNA (lysine site: K1801) (UniProt P21333) | 3.7
14 | UniProt P26639 (lysine site: K712) | 1.83 (active)
15 | TKT (lysine site: K144) (UniProt P29401) | 10.4
16 | STMN1 (lysine site: K53) (UniProt P16949) | 1.68 (active)
17 | UniProt P25705 (lysine site: K194) | 1.81 (active)
18 | THBS1 (lysine site: K300) (UniProt P07996) | 2.22
19 | UniProt Q8WXI7 (lysine site: K13072) | 11.1
20 | UniProt Q6NZI2 (lysine site: K265) | 4.28

Row | Target | lysine labeling ratio R10:1
21 | UniProt Q15149 (lysine site: K1908) | 3.91
22 | SURF4 (lysine site: K139) (UniProt O15260) | 3.69
23 | UniProt P62750 (lysine site: K152) | 4.64
24 | UniProt Q86V81 (lysine site: K134) | 4.23
25 | CCT4 (lysine site: K42) (UniProt P50991) | 4.65
26 | HSPA8 (lysine site: K159) (UniProt P11142) | 5.07
27 | DDX3X (lysine site: K66) (UniProt O00571) | 1.78 (active)
28 | VASN (lysine site: K133) (UniProt Q6EMK4) | 4.74
29 | MSLN (lysine site: K487) (UniProt Q13421) | 6.18
30 | RUVBL2 (lysine site: K279) (UniProt Q9Y230) | 2.65
31 | CD9 (lysine site: K133) (UniProt P21926) | 5.95
32 | CYR61 (lysine site: K378) (UniProt O00622) | 1.08 (active)
33 | CNP (lysine site: K101) (UniProt P09543) | 2.62
34 | RPL4 (lysine site: K106) (UniProt P36578) | 2.43
35 | PGK1 (lysine site: K323) (UniProt P00558) | 5.55
36 | FBLN1 (lysine site: K59) (UniProt P23142) | 1.25 (active)
37 | LRP1 (lysine site: K806) (UniProt Q07954) | 1.57 (active)
38 | IGF1R (lysine site: K502) (UniProt P08069) | 2.64
39 | UniProt P35908 (lysine site: K580) | 5.72
40 | UniProt Q15149 (lysine site: K877) | 2.95
